We go through nine compounds from PubChem BioAssay (NCATS).

Assay [1] can be described thus: qHTS for Inhibitors of the Functional Ribonucleoprotein Complex (vRNP) of Lassa (LASV) Arenavirus: Viability assay - alamar blue signal for LASV Primary Screen (AID 1347083; calls by dose curve; tested in HEK293 reporter line; also: series mostly up to about 57 µM; nearly all actives have a fitted effect of over 80% in size).
Assay [2] is described as follows: qHTS for Inhibitors of the Functional Ribonucleoprotein Complex (vRNP) of Lymphocytic Choriomeningitis Arenaviruses (LCMV): Viability assay - alamar blue signal for LCMV Primary Screen (AID 1347085; calls by dose curve; tested in HEK293 reporter line; also: nearly all actives have a fitted effect of over 80% in size; also: potency is read from the fitted curve at half-maximal effect). (qHTS replaces the single test concentration by a dilution series.)
In assay [3] the target is Nucleoprotein (Lymphocytic choriomeningitis virus (strain Armstrong)) (UniProt P09992). Kind of assay: qHTS for Inhibitors of the Functional Ribonucleoprotein Complex (vRNP) of Lymphocytic Choriomeningitis Arenaviruses (LCMV): LCMV Primary Screen - GLuc reporter signal (AID 1347086). Also: series mostly up to about 57 µM; nearly all actives have a fitted effect of over 70% in size.
Assay [4] can be described thus: qHTS of pediatric cancer cell lines to identify multiple opportunities for drug repurposing: Primary screen for TC32 cells (AID 1347089; active = well fitted curve in the direction sought with a large enough effect; an effect the other way counts as inactive or inconclusive; also: nearly all actives have a fitted effect of over 60% in size). An outline of the steps: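 qHTS, TC32, 48 h drug treatment, CellTiter-Glo luminescence as a proxy for metabolically active cells; primary top concentration 46 µM (MIPE 11-pt, NPC 8-pt); confirmatory 11-pt.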
The nature of assay [5]: qHTS of pediatric cancer cell lines to identify multiple opportunities for drug repurposing: Primary screen for DAOY cells (AID 1347090; active = well fitted curve in the direction sought with a large enough effect; an effect the other way counts as inactive or inconclusive; also: series mostly up to about 46 µM; nearly all actives have a fitted effect of over 55% in size). An outline of the steps:
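Cell viability, CellTiter-Glo luminescence; 500-1,000 cells/well, 8- or 11-point titration, 48 h compound exposure at 37 degrees C, 5% CO2. Controls: DMSO neutral, bortezomib 2.3 µM final as positive.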

Assay [6] in a line: qHTS of pediatric cancer cell lines to identify multiple opportunities for drug repurposing: Primary screen for NB-EBc1 cells (AID 1347095; active = well fitted curve in the direction sought with a large enough effect; an effect the other way counts as inactive or inconclusive; also: potency is read from the fitted curve at half-maximal effect). The gist of the method: (§1)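 Following a 5-hour attachment period, cells at 500-1,000/well received compounds and were cultured for 48 hours. CellTiter-Glo was added and luminescence read to estimate viable, metabolically active cells.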
A short description of assay [7]: qHTS of pediatric cancer cell lines to identify multiple opportunities for drug repurposing: Primary screen for SK-N-MC cells (AID 1347093; active = well fitted curve in the direction sought with a large enough effect; an effect the other way counts as inactive or inconclusive; also: potency is read from the fitted curve at half-maximal effect). An outline of the steps:
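Metabolically active cells were quantified by ATP-dependent luminescence (CellTiter-Glo, 15 min at room temperature) following 48 h treatment. Cells had been plated at 500-1,000 per well and settled for 5 h beforehand.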

A short description of assay [8]: qHTS of pediatric cancer cell lines to identify multiple opportunities for drug repurposing: Primary screen for BT-37 cells (AID 1347094; active = well fitted curve in the direction sought with a large enough effect; an effect the other way counts as inactive or inconclusive; also: potency is read from the fitted curve at half-maximal effect). An outline of the steps: as §1

Molecules are shown by their SMILES. Records with an inconclusive call do not appear. Calls of active or inactive are those of the source. Unless noted, calls follow the shape of the full dose curve.

Chain of Nucleoprotein (Lymphocytic choriomeningitis virus (strain Armstrong)) (P09992 whole entry, looked up): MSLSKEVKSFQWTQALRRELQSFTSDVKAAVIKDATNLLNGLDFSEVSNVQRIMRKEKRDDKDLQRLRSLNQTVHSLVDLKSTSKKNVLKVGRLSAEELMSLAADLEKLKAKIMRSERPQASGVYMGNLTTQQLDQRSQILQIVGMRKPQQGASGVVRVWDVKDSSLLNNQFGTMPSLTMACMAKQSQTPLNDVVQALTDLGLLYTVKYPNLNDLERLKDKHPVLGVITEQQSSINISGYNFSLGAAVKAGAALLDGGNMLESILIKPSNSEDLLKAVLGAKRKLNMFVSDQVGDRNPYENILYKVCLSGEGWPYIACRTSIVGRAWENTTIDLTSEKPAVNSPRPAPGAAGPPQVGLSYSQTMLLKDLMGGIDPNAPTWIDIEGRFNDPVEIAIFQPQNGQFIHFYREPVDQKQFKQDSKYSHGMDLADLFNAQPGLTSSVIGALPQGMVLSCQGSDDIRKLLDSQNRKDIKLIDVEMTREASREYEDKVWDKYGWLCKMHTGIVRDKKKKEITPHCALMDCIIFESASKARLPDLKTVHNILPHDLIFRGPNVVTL

Turning to `C=C1C[C@@H]2[C@H](CC[C@]3(C)C(=O)CC[C@@H]23)[C@@]2(C)C=CC(=O)C=C12`, the Potency entry in assay [1], in assay [2], in assay [3], in assay [4], in assay [5] and in assay [6] was “inactive” throughout.
As to `C[C@@H]1[C@@H](C(=O)C[C@H]2O[C@@H]3O[C@]4(C)CC[C@@H]5[C@H](C)CC[C@@H]([C@H]2C)[C@@]35OO4)O[C@@H]2O[C@]3(C)CC[C@H]4[C@H](C)CC[C@@H]1[C@@]24OO3`, the Potency result in assay [1] is “inactive”. The Potency was 21700 nM (active) in assay [2], 372 nM (active) in assay [7], 1090 nM (active) in assay [8] and 469 nM (active) in assay [6].
Turning to `CN(CCOc1ccc(NS(C)(=O)=O)cc1)CCc1ccc(NS(C)(=O)=O)cc1`, the Potency entry in assay [1] and in assay [3] was “inactive” each time.
Turning to `CC(C)c1c(C(=O)Nc2ccccc2)c(-c2ccccc2)c(-c2ccc(F)cc2)n1CC[C@@H](O)C[C@@H](O)CC(=O)O`, the Potency result in assay [1] and in assay [3] was “inactive” throughout.
For `CS(=O)c1ccc(-c2nc(-c3ccc(F)cc3)c(-c3ccncc3)[nH]2)cc1` (stereo unspecified), the Potency result in assay [2] and in assay [3] was “inactive” each time.
For `COC(=O)C1=C(C)NC(C)=C(C(=O)OCC(C)C)C1c1ccccc1[N+](=O)[O-]` (stereo unspecified), the Potency result in assay [2] and in assay [3] was “inactive” in each case.
Take `Nc1ncn([C@@H]2O[C@H](CO)[C@@H](O)[C@H]2O)c(=O)n1`: the Potency result in assay [2] was “inactive”.
For the compound `O=C(c1ccccc1)c1ccc2n1CCC2C(=O)O` (stereo unspecified), the Potency entry in assay [2] and in assay [3] was “inactive” throughout.
`C[C@@H]1[C@@H](CC(C[C@H]2O[C@@H]3O[C@]4(C)CC[C@@H]5[C@H](C)CC[C@@H]([C@H]2C)[C@@]35OO4)C[S+](=O)([O-])c2ccc(COC(=O)N(C)C)cc2)O[C@@H]2O[C@]3(C)CC[C@H]4[C@H](C)CC[C@@H]1[C@@]24OO3` (stereo partly specified): the Potency result in assay [2] and in assay [3] was “inactive” throughout. Also, the Potency is 372 nM (active) in assay [7] and 418 nM (active) in assay [6].
